Results as given in PubChem BioAssay AID504834 (National Center for Advancing Translational Sciences (NCATS), 2011).
Among all 320,000 compounds or so, about 22,000 (6.9%) were called active. Inconclusive results (about 27%) are left out. The list comes from a sample in which actives are over-represented; it also holds similar structures and randomly drawn compounds. A number with no mark means an inactive call. Calls follow the shape of the dose curve; as a rule, active = well fitted inhibition curve with a large enough effect; inconclusive = small, poorly fitted or top-dose-only effect, or another doubt; inactive = no such curve, though single readings can be large or run the other way.

Experiment: Primary qHTS for delayed death inhibitors of the malarial parasite plastid, 96 hour incubation
Conditions: P. falciparum luciferase reporter growth; series mostly up to 28.7 µM; activity change, negative = inhibition: at the top concentration
Summary of the method: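 Two-generation exposure (96 h) targets delayed-death phenotype. Reporter parasites carrying integrated firefly luciferase, in red cells at 2% hematocrit and 0.05% parasitemia final, kept at 37 C, 5% CO2; luminescence loss indicates inhibition.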
% is scaled to controls: 0 for no effect and ±100 for the full control effect; potency is read from the fitted curve at half-maximal effect.

Row | SMILES | activity change, negative = inhibition [%] | Potency
1 | CCC(=O)c1ccc(OCC(=O)OCC(=O)NC2CCCCCC2)cc1 | 19.3 | –
2 | COC(=O)c1cccc(N(C(=O)CNC(=O)c2cccs2)C(C(=O)NCC2CCCO2)c2ccc(OC)c(OC)c2)c1 (stereo not given) | 25.5 | –
3 | CSC1=N/C(=C\c2ccc3c(c2)OCO3)C(=O)S1 | -18.9 | –
4 | Oc1ccc(/C=N/NC2=NCCCCC2)c(O)c1 | 27.9 | –
5 | Cc1ccsc1/C=N/NC(=O)Cc1cc(=O)[nH][nH]1 | -14.1 | –
6 | Cc1ccc(C(=O)CCC(=O)N(C)CC(=O)Nc2c(Cl)cccc2Cl)cc1 | 21.6 | –
7 | Cc1cccc(CN2CCC(CNC(=O)Nc3ccc(F)c(Cl)c3)CC2)c1 | 6.46 | –
8 | N#Cc1c(-c2ccc(F)cc2)nc(-c2ccccc2)[nH]c1=O | 6.5 | –
9 | Cc1cc(-c2csc(N)n2)c(C)n1Cc1ccccc1 | -16.6 | –
10 | COc1ccc(CSc2nnnn2-c2ccc(C(=O)O)cc2)cc1 | 1.63 | –
11 | C1=C(CCNc2ncnc3c2cnn3-c2ccccc2)CCCC1 | – | 0.104 µM (active)
12 | COc1ccccc1NC(=O)C(C)OC(=O)CC1CCCC1 (stereo not given) | 30.8 | –
13 | CC(=O)c1ccc(OCC(O)CN2CCN(S(=O)(=O)c3cccc(Br)c3)CC2)cc1 (stereo not given) | -27.6 | –
14 | O=C(NCC1(N2CCCCC2)CCCCC1)c1ccc(NS(=O)(=O)c2ccc(F)cc2)cc1 | – | 10.4 µM (active)
15 | COc1ccc2[nH]c(=O)c(CN(CC3CCCO3)C(=O)Nc3ccccc3)cc2c1 (stereo not given) | 24.2 | –
16 | Cc1ccc2nc(-c3ccc(Br)cc3)cn2c1 | 238 | –
17 | O=C(COc1cccc(Cl)c1)NCc1ccccc1 | -11.8 | –
18 | COc1cc(/C=N/NC(=O)CNC(=O)c2ccncc2)ccc1OC(C)=O | 33 | –
19 | Cc1ccc(C)c(S(=O)(=O)Nc2cc(C)on2)c1 | 36.9 | –
20 | CC(=O)Nc1cccc(NC(=O)CSc2nccn2Cc2ccc(F)cc2)c1 | 0 | –
21 | Cc1cc(C(F)F)nn1CC(=O)NC1CCCCCC1 | -19.5 | –
22 | Cc1nn(Cc2ccccc2Cl)c(Cl)c1C(=O)OC(C(=O)NC(N)=O)C(C)C (stereo not given) | – | 13.1 µM (active)
23 | Cc1c(C(N)=O)sc2ncn(CCOc3ccccc3)c(=O)c12 | 19.2 | –
24 | CCOC(=O)N1CCN(C(=O)c2ccccc2N(Cc2ccccc2)S(=O)(=O)c2ccc(OC)cc2)CC1 | -7.44 | –
25 | CCN(CC)CCn1c2c(c(SCC(=O)Nc3nc4ccccc4s3)nc1=O)CCCC2 | – | 11.7 µM (active)
26 | CC(=O)NCC(=O)N1CCC(n2nccc2NC(=O)CCCc2ccccc2)CC1 | 21.2 | –
27 | COc1cc(C(C(=O)NC2CCCC2)N(C(=O)c2ccco2)c2ccccc2C(C)=O)cc(OC)c1OC (stereo not given) | -73.6 | –

Row | SMILES | activity change, negative = inhibition [%] | Potency
28 | COc1ccccc1OCCNC(=O)CCNC(=O)c1ccccc1Cl | -22.2 | –
29 | CS(=O)(=O)N1CCc2cc(C(=O)Nc3ccccc3Br)ccc21 | 36.8 | –
30 | O=C(Nc1cc(C(F)(F)F)ccc1Cl)C(=O)N1CCCCC1 | 33.5 | –
31 | CC(C)Nc1nnc(SCC(=O)c2c[nH]c3ccccc23)s1 | – | 10.4 µM (active)
32 | CC(C)(C)OC(=O)N1CCC(NC(=O)c2[nH]cnc2C(=O)N[C@@H](Cc2ccccc2)C(=O)OCc2ccccc2)CC1 | – | 1.47 µM (active)
33 | Cc1ccc(S(=O)(=O)Nc2nc(N)n(-c3ccccc3)n2)cc1 | -1.37 | –
34 | CC(=O)Nc1ccc(S(=O)(=O)N(C)c2nc3ccccc3nc2Cl)cc1 | -3.33 | –
35 | O=C(Nc1cc2c3c(c1)CC(=O)N3CCC2)c1ccccc1F | -13 | –
36 | COc1ccc(COC(=O)NC(C(=O)O)c2ccccc2)cc1 (stereo not given) | 82 | –
37 | CN(C)c1ccc(S(=O)(=O)NCC(=O)NCC2CCCCC2)cc1[N+](=O)[O-] | 2.12 | –
38 | COc1ccccc1CN1CC(C(=O)NCCc2cn[nH]c2)CCC1=O (stereo not given) | 13.9 | –
39 | CCOc1ccccc1Nc1ccc2nonc2c1[N+](=O)[O-] | 17.1 | –
40 | CCOc1ccccc1NC(=O)C1CCCN(S(=O)(=O)c2ccccc2)C1 (stereo not given) | 1.92 | –
41 | COC(=O)Cn1cnc2scc(-c3ccc(C)c(C)c3)c2c1=O | – | 10.4 µM (active)
42 | C=CCN(C(=O)Nc1ccc2c(c1)nc(C)n2C)c1ccccc1 | 128 | –
43 | CC(Sc1nnc(-c2ccccc2F)n1C1CC1)C(N)=O (stereo not given) | -6.75 | –
44 | COc1cccc(CNC(=O)Cn2c(=O)oc3cc(S(=O)(=O)N4CCCCC4)ccc32)c1 | -26.1 | –
45 | Cc1ccc(C(C)C)cc1OCCN1CCCC1 | -7.33 | –
46 | COc1ccc(CNS(=O)(=O)c2ccc(-c3cnc(C4CC4)o3)cc2)cc1 | – | 10.4 µM (active)
47 | CC1(C)CCc2nc(SCc3ccccc3)c(C#N)cc2C1 | – | 6.57 µM (active)
48 | O=C(NCc1ccccc1)[C@@H]1CSC2c3ccccc3C(=O)N21 (stereo not given in full) | 59.5 | –
49 | Cc1nc(C)c(-c2csc(NCCc3ccccc3)n2)s1 | 9.36 | –
50 | C/C(=N\N(C)C)c1ccc(OCCOc2ccc([N+](=O)[O-])cc2)cc1 | -2.03 | –
51 | O=C(c1cccc(Cl)c1)N1CCN(Cc2ccccc2)CC1 | 23.5 | –
52 | Cc1ccc(NC(=O)CN2C(=O)NC(C)(c3ccc(Cl)cc3)C2=O)c(Br)c1 (stereo not given) | 9.53 | –
53 | CN(C)c1ccc(C2N(C)C(=O)c3ccccc3N2C)cc1 (stereo not given) | 0 | –
54 | O=S(=O)(Nc1ccccc1)c1ccc(NS(=O)(=O)c2cccs2)cc1 | 409 | –

Row | SMILES | activity change, negative = inhibition [%] | Potency
55 | O=C(Cn1nc([N+](=O)[O-])nc1Br)NC1CCCCC1 | -21.7 | –
56 | COc1cccc(C(=O)n2ccc(-c3cccs3)n2)c1 | 0 | –
57 | Cc1oc(-c2ccccc2Cl)[n+]([O-])c1C | 6.5 | –
58 | CCSc1nc(-c2ccc(OC)cc2)cc(-c2ccc(OC)cc2)c1C#N | – | 4.65 µM (active)
59 | O=C(C1CCCN(S(=O)(=O)c2ccc([N+](=O)[O-])cc2)C1)N1CCCCC1 (stereo not given) | 83 | –
60 | O=C(CN1CCN(Cc2ccccc2)CC1)NC(c1ccccc1)c1ccccc1 | – | 14.7 µM (active)
61 | CC1CN(C(=S)Nc2ccccc2F)CC(C)O1 (stereo not given) | -42 | –
62 | CCOC(=O)Cc1csc(NC(=O)COc2ccc3c(C)cc(=O)oc3c2)n1 | 37.9 | –
63 | CCS(=O)(=O)C1=NSC2=NC(=O)/C(=C\c3ccc(OS(=O)(=O)c4ccccc4)cc3)C(=N)N21 | -0.896 | –
64 | Cc1nc(C(=O)Nc2ccc(Cl)cc2)sc1C1(C)CC(c2ccccc2)=NO1 (stereo not given) | -1.05 | –
65 | Cc1ccccc1C(=O)N1CCC(C(=O)Oc2ccc(C#N)cc2)CC1 | 83.9 | –
66 | C[n+]1cc(-c2ccccc2)oc1-c1ccccc1 | 65.7 | –
67 | COc1ccc(S(=O)(=O)N2CCN(C(=O)c3cccs3)CC2)cc1OC | 43.7 | –
68 | Cc1nn(CCCC(=O)NCc2ccccc2Cl)c(=O)c2nccn12 | – | 1.04 µM (active)
69 | Cc1cc(-c2ccc(C)c(S(=O)(=O)NCCCN(Cc3ccccc3)C(C)C)c2)on1 | 10.5 | –
70 | C/C=C/c1ccc(OCC(=O)OCC(=O)Nc2c(C)nn(-c3ccccc3)c2C)c(OC)c1 | 9.93 | –
71 | O=C(CCl)Nc1cccc(CP(=O)(c2ccccc2)c2ccccc2)c1 | – | 6.57 µM (active)
72 | CN1CCN(CC(=O)Nc2sc3c(c2C#N)CCC(C(C)(C)C)C3)CC1 (stereo not given) | 4.93 | –
73 | Cc1ccc(S(=O)(=O)N2CCN(C(=O)c3ccc(-n4cncn4)c([N+](=O)[O-])c3)CC2)cc1 | -5.29 | –
74 | Cc1ccc(S(=O)(=O)N2CCOCC2)cc1NC(=O)COC(=O)c1cnccn1 | 29.9 | –
75 | CSCCC(=O)N1CCCC(CNC(=O)c2ccccc2Cl)C1 (stereo not given) | 0 | –
76 | Cc1ccc(S(=O)(=O)N2CCN(C(=O)c3ccccc3-c3nc4ccccc4s3)CC2)c(C)c1 | -14.7 | –
77 | CC[N+](C)(CC)CCC[n+]1c(-c2ccccc2)c2cc(N)ccc2c2ccc(N)cc21 | – | 0.233 µM (active)
78 | O=C(CCCN1C(=O)C2C3C=CC(C3)C2C1=O)N1CCN(c2ccccc2)CC1 (stereo not given) | -1.15 | –
79 | COc1cc(NS(=O)(=O)c2ccc(NC(=S)NC(=O)c3ccc(Br)cc3)cc2)ncn1 | -0.194 | –
80 | CC1CN(C2CCCCC2)c2nc3c(c(=O)n(C)c(=O)n3C)n2C1 (stereo not given) | -6.09 | –
81 | CCOc1ccc(N2CC(C(=O)NCCN3C(=O)S/C(=C\c4cccnc4)C3=O)CC2=O)cc1 (stereo not given) | 14.5 | –

Row | SMILES | activity change, negative = inhibition [%] | Potency
82 | Cc1ccc(C(=O)OCC(=O)NCc2cc(C)c(O)c(C)c2)cc1S(=O)(=O)N1CCCCC1 | – | 14.7 µM (active)
83 | O=C(CSC1=NS(=O)(=O)c2cc(F)ccc2N1)Nc1ccccc1F | 60.3 | –
84 | COc1ccccc1CNS(=O)(=O)c1cc(C(=O)NCc2ccccn2)c(Cl)cc1Cl | -11.1 | –
85 | O=C(COc1cccc2c1CCNC2=O)NC1CCCCC1 | -3.31 | –
86 | Cn1c(=O)[nH]c(=O)c2c1[nH]c(=S)n2Cc1ccccc1 | 10.9 | –
87 | COc1ccc(C(=O)N2CCCN(C)CC2)c(OC)c1 | -15.6 | –
88 | COc1ccc(C2=NOC(C(=O)NCc3ccco3)C2)cc1OC (stereo not given) | -4.01 | –
89 | CCOc1ccc(N(C(=O)c2snc(C(N)=O)c2N)C(C(=O)NCC2CCCO2)c2c[nH]c3ccccc23)cc1 (stereo not given) | 2 | –
90 | O=C(Nc1cc(S(=O)(=O)N2CCOCC2)ccc1OCC(F)(F)F)c1ccc(N2CCCC2=O)cc1 | -11 | –
91 | CS(=O)(=O)N1CCN(c2ccc(C(=O)NC3C4CC5CC(C4)CC3C5)cc2[N+](=O)[O-])CC1 (stereo not given) | – | 9.28 µM (active)
92 | CC1CC(C)CN(CCCNC(=O)Cn2ncc3c([nH]c4ccccc43)c2=O)C1 (stereo not given) | 13.4 | –
93 | Cn1nccc1C(=O)N1CCCC(C(=O)c2ccc(Oc3ccccc3)cc2)C1 (stereo not given) | – | 2.94 µM (active)
94 | O=C(Nc1cccnc1)c1cc([N+](=O)[O-])ccc1Cl | -2.06 | –
95 | Cc1ccc2oc(=O)c3cnn(CC(=O)N4CCCCCC4)c3c2c1 | – | 9.28 µM (active)
96 | O=C(/C=C/c1ccc(F)cc1)NC(=S)NNC(=O)c1cccnc1 | 41 | –
97 | COC(=O)CC1=NN(c2ccccc2)C(=O)C1 | – | 5.22 µM (active)
98 | Cc1nn(-c2ccccc2)c(C)c1NC(=O)COc1ccc(Cl)cc1Cl | 8.25 | –
99 | Cc1nc([N+](=O)[O-])c(NCCCO)n1Cc1ccccc1 | 39.3 | –
100 | O=c1[nH]c(NCCO)nnc1Cc1ccc(Cl)cc1 | 28.5 | –
101 | CCOC(=O)c1c(NC(=S)NC(=O)/C=C/c2cccs2)sc(C)c1C | 0 | –
102 | COc1ccc(NC(=O)CC(NC(C)c2ccccc2)C(=O)O)cc1 (stereo not given) | 44.3 | –
103 | Cc1ccc(-n2c(C)nnc2SCC(=O)NC2CC2)cc1 | 11.5 | –
104 | CN(c1ccccc1)S(=O)(=O)c1cccc(NC(=O)Cc2c(F)cccc2Cl)c1 | – | 14.7 µM (active)
105 | COc1cc(/C=C/C(=O)O)cc(S(=O)(=O)Nc2ccccc2C(=O)NCCc2ccccc2)c1OC | 24.5 | –
